Assay results as given in PubChem BioAssay (Tox21).
Results filed as inconclusive are left out. Unmarked numbers belong to inactive results. Calls come from the whole dose curve.

The compounds below were run against Thyrotropin receptor (Homo sapiens) (UniProt P16473) (assay: qHTS assay to identify small molecule agonists of the thyroid stimulating hormone receptor (TSHR) signaling pathway (AID 1224843; note: nearly all actives have a fitted effect of over 45% in size)). Conditions: TSHR-HEK293 cells, cAMP HTRF, agonist mode, 30 min; series mostly up to 92.4 µM; activation: at the top concentration.
Thyrotropin receptor (Homo sapiens), sequence (P16473 whole entry, looked up): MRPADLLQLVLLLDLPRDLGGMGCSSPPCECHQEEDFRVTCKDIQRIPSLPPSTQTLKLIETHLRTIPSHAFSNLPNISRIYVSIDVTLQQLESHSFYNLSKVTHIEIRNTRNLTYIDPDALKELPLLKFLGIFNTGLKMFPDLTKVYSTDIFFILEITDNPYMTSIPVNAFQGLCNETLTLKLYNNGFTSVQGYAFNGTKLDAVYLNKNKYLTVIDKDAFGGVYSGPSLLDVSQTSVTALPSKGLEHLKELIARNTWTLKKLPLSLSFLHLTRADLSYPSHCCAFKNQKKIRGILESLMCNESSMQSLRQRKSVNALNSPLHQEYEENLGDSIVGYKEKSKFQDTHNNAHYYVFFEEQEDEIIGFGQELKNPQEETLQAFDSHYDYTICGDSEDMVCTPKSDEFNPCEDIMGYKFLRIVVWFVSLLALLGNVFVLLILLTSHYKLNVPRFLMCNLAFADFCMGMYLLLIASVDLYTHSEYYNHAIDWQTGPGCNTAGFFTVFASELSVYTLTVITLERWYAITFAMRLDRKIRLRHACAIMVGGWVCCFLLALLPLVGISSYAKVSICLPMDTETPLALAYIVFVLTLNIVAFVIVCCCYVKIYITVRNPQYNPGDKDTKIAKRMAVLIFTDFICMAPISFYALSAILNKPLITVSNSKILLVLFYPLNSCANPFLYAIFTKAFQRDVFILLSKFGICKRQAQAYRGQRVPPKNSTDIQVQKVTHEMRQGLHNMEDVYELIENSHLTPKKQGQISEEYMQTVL
Text: National Center for Advancing Translational Sciences [NCATS]
NIH Chemical Genomics Center [NCGC]
U.S. Environmental Protection Agency [EPA]
National Institutes of Environmental Health Sciences [NIEHS]
National Toxicology Program [NTP]
U.S. Food and Drug Administration [FDA]
TSHR is the receptor for thyrotropin (thyroid stimulating hormone or TSH), a member of the glycoprotein hormone family. TSH is released by the anterior pituitary gland and is the main regulator of thyroid gland growth and development. Upon binding circulating thyrotropin, a G-protein signal cascade activates adenylyl cyclase and […] cAMP concentration is increased. cAMP is a key second messenger involved extensively in cellular signal transduction pathways associated with the majority of G-protein coupled receptors (GPCRs). The activation of these GPCRs by neurotransmitters, lipids, nucleotides, peptides and hormones results in the activation or the inhibition of plasma membrane-bound adenylate cyclase through heterotrimeric G-proteins. A cell-based TSHR assay was used to screen the Tox21 10K library for compounds that can modulate TSHR in agonist mode.
Tox21 Assay Protocol Summary:
TSHR-Hek293 cells were dispensed at 800 cells/4uL/well in 1536-well white plates using a Multidrop dispenser. […] The plates were incubated at room temperature for 30 min. 2.5 ul/well of cAMP-d2 and 2.5ul/well of anti-cAMP-cryptate was added respectively into the assay plates using a Flying Reagent Dispenser. After 1 hr incubation at room temperature, the fluorescence intensity in the plates was measured using an Envision plate reader. Each test compound was measured at 15 concentrations and in triplicates.
% is set by controls: 0 for no effect and ±100 for the full control effect.

SMILES | activation
CO[C@@H]1[C@@H](OC(N)=O)[C@@H](O)[C@H](Oc2ccc3c(O)c(NC(=O)c4ccc(O)c(CC=C(C)C)c4)c(=O)oc3c2C)OC1(C)C | -11% [at 42.5 µM]
CC(C)c1ccc2cc(C(C)C)ccc2c1 | -22.2%
COC(=O)CCCCCCCC(=O)OC | -14.9%
CCCCCCN | -10.4%
C[Si](C)=O | 1.85% [at 8.39 µM]
Cc1ccccc1N=O | 0.0626%
CCOc1cc(NC(C)=O)ccc1C(=O)OC | 3.91% [at 42.5 µM]
CC(CN)CC(C)(C)CCN (stereo not given) | 3.51% [at 240 µM]
O=C1c2ccccc2C(=O)C1c1ccccc1 | 7.46% [at 42.5 µM]
CCOCCOC(=O)/C=C/c1ccc(OC)cc1 | -3.3% [at 42.5 µM]
O=C(OCC1(COC(=O)c2cccnc2)CCCC(COC(=O)c2cccnc2)(COC(=O)c2cccnc2)C1O)c1cccnc1 | 0.342% [at 42.5 µM]
CC(C)=O | 16%
N[C@@H](COP(=O)(O)O)C(=O)O | 7.34% [at 19 µM]
Cc1[nH]cnc1-c1ccc(Cl)cc1 | 9.53% [at 42.5 µM]
Nc1cccc(O)c1 | 8.19%
CC(N)C(=O)OC(C)(C)Cc1ccc(Cl)cc1 (stereo not given) | -3.3% [at 42.5 µM]
CN(C)C(=O)CNC(=O)Cc1ccccc1 | 8.08% [at 42.5 µM]
CC(C(=O)O)c1ccc2c(c1)CC(=O)c1ccccc1S2 (stereo not given) | 5.81% [at 42.5 µM]
BrCCCCCBr | -1.41%
CC(C)(C)c1cc(CCC(=O)NN)cc(C(C)(C)C)c1O | 18.6%

SMILES | activation
CCN(CC)CC(=O)Nc1c(C)cccc1C | -0.0503% [at 42.5 µM]
CC(C)(C)OC(=O)c1ccc(O)cc1 | -9.84%
O=C(O)c1cc(Br)c(O)c(Br)c1 | -0.0786%
Cc1ccc2c(c1)OCC(=O)CO2 | -2.81%
CCN(C)C(=O)Oc1cccc([C@H](C)N(C)C)c1 | 0.842% [at 42.5 µM]
N[C@@H](CCC(=O)Nc1ccc([N+](=O)[O-])cc1)C(=O)O | 1.45%
COc1ccc(Br)c(C)c1 | 0.349%
CC(C)=CCOC(=O)c1ccccc1 | -5.57%
CC1=C(C(=O)O)N2C(=O)[C@@H](NC(=O)[C@H](N)c3ccc(O)cc3)[C@H]2SC1 | -7.55% [at 42.5 µM]
Nc1ncnc(Nc2ccccc2)n1 | 2.36% [at 42.5 µM]
COc1nccnc1NS(=O)(=O)c1ccc(N)cc1 | 3.75% [at 42.5 µM]
CC(C)(C)c1n[nH]c(=S)n(N)c1=O | -3.13%
Cc1ccc2ccc(Cl)cc2n1 | -0.866% [at 42.5 µM]
CC1(CO)CN(c2ccccc2)NC1=O (stereo not given) | 22.7%
CC/C=C\CC1=C(C)CCC1=O | 4.56%
CC(=O)OC(C)OC(=O)C(C)c1ccc(-c2ccccc2)c(F)c1 (stereo not given) | -6.88% [at 42.5 µM]
CCCCOC(=O)c1ccccc1 | 6.46%
COc1ccc2c(c1)C(=O)N(CCc1ccc(S(=O)(=O)NC(=O)NC3CCCCC3)cc1)C(=O)C2(C)C | -0.0503% [at 42.5 µM]
Cc1cc2cc3c(C)cc(=O)oc3c(C)c2o1 | -2.8% [at 42.5 µM]
NCCN1CCOCC1 | 0.99%
